# From the supplement of paper PMC8007513
# Where a name gives a salt, the structure may show the parent alone. ± gives the standard error. Hit rate of the full screen: of about 1,300 compounds, about 75 (6%) showed an effect of 50% or more. This excerpt belongs to a sample that is enriched for strong results.
# Tested on: Trichoderma virens ATCC 9645
# Assay: growth yield (OD600) relative to untreated control; higher = less growth inhibition
# Details: compound concentration: 100 uM
# How it was run: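 Growth appears as means of duplicate screens, relative to the control containing neither agent. To obtain it, OD600 was read on a BioTek EL800 at 40 h and 72 h. The cultures were 100 μl aliquots in 96-well plates at 30 °C, holding Trichoderma virens ATCC 9645 spores at 15,000 spores ml^−1 in potato dextrose broth, library compounds at 100 μM final, and, in some wells, a biocide at 200 ng ml^−1.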
Structure (SMILES),growth yield (40 h) [%],growth yield (72 h) [%]
CNCC[C@@H](Oc1cccc2ccccc12)c1cccs1 [(R)-Duloxetine hydrochloride],99.1 ± 2.9,107 ± 3.1
CC(Cc1cccc(C(F)(F)F)c1)NCCOC(=O)c1ccccc1 (stereo not drawn) [Benfluorex],83.5 ± 3.5,95.9 ± 1.9
N=C(N)NC(=O)Cc1c(Cl)cccc1Cl [Guanfacine hydrochloride],97.1 ± 1.4,101.3 ± 0.63
Clc1ccc(C(Cn2ccnc2)OCc2c(Cl)cccc2Cl)c(Cl)c1 (configuration not stated) [Isoconazole],2.06 ± 1.4,1.68 ± 1.1
CC(=O)c1ccc2c(c1)N(CCCN1CCC(CCO)CC1)c1ccccc1S2 [Piperacetazine],124 ± 8.6,119 ± 8.9
Nc1c2ccccc2nc2ccccc12 [Aminacrine],98.64 ± 0.48,96.9 ± 2.9
CN1CC2c3ccccc3Oc3ccc(Cl)cc3C2C1 (configuration not stated) [Asenapine maleate],100 ± 1.3,106 ± 1.3
CCCCC[C@H](O)/C=C/[C@H]1[C@H](O)CC(=O)[C@@H]1CCCCCCC(=O)O [Alprostadil],107 ± 8.4,101 ± 6.2
CC[C@]12CCCN3CCc4c(n(c5ccccc45)[C@@](O)(C(=O)OC)C1)[C@@H]32 [Vincamine],97.37 ± 0.16,95.3 ± 1.4
C#C[C@]1(O)CC[C@H]2[C@@H]3[C@H](C)CC4=C(CCC(=O)C4)[C@H]3CC[C@@]21C [Tibolone],88.31 ± 0.64,90.72 ± 0.1
O=C(Cn1ccnc1[N+](=O)[O-])NCCO [Etanidazole],101 ± 2.2,98 ± 1.9
CCCCNc1ccc(C(=O)OCCOCCOCCOCCOCCOCCOCCOCCOCCOC)cc1 [Benzonatate],92.1 ± 2.5,89.1 ± 2.1
C=CCOC(Cn1ccnc1)c1ccc(Cl)cc1Cl (configuration not stated) [Enilconazole],3.49,3.04 ± 0.32
CCN(CC)CCOC(=O)C1(c2ccc([N+](=O)[O-])cc2)CCCC1 [Nitrocaramiphen hydrochloride],101,103.3 ± 0.52
CCN(CC)CCNc1ccc(CO)c2sc3ccccc3c(=O)c12 [Hycanthone],118 ± 4.1,114.7 ± 0.63
O=C1C(O)=C([C@H]2CC[C@H](c3ccc(Cl)cc3)CC2)C(=O)c2ccccc21 [Atovaquone],95.1 ± 4.3,97.4 ± 1.6

Structure (SMILES),growth yield (40 h) [%],growth yield (72 h) [%]
C[C@@H](c1ncncc1F)[C@](O)(Cn1cncn1)c1ccc(F)cc1F [Voriconazole],3.02 ± 1.4,2.41 ± 0.94
COc1ccc(CN(CCN(C)C)c2ccccn2)cc1 [Pyrilamine maleate],101 ± 1.1,103 ± 1.5
Cc1c(NC(C)C)c(=O)n(-c2ccccc2)n1C [Isopyrin hydrochloride],100.9 ± 0.79,96.17 ± 0.52
Clc1ccc(CO/N=C(\Cn2ccnc2)c2ccc(Cl)cc2Cl)c(Cl)c1 [Oxiconazole Nitrate],1.59 ± 1.6,0.839 ± 0.84
Nc1ccc(C(=O)O)c(O)c1 [4-aminosalicylic acid],93.1,89.36 ± 0.42
CCn1cc(C(=O)O)c(=O)c2cnc(N3CCCC3)nc21 [Piromidic acid],90.5 ± 5.7,92.1 ± 4
Clc1ccc(C(Cn2ccnc2)OCc2csc3c(Cl)cccc23)c(Cl)c1 (configuration not stated) [Sertaconazole nitrate],3.81,2.73
CO[C@H]1C[C@H](O[C@H]2[C@H](C)[C@@H](O[C@@H]3O[C@H](C)C[C@H](N(C)C)[C@H]3OC(C)=O)[C@@H](C)C[C@@]3(CO3)C(=O)[C@H](C)[C@@H](OC(C)=O)[C@@H](C)[C@@H](C)OC(=O)[C@@H]2C)O[C@@H](C)[C@@H]1OC(C)=O [Troleandomycin],100.5 ± 0.79,98.4 ± 1.3
"O=C(O)Cc1cc(I)c(Oc2ccc(O)c(I)c2)c(I)c1 [Tiratricol, 3,3',5-triiodothyroacetic acid]",28.9 ± 16,46.6 ± 17
Nc1nc(=O)c2nc(CNc3ccc(C(=O)N[C@@H](CCC(=O)O)C(=O)O)cc3)cnc2[nH]1 [Folic acid],102 ± 1.4,104.7 ± 0.42
O=C(O)CCNC(=O)c1ccc(/N=N/c2ccc(O)c(C(=O)O)c2)cc1 [Balsalazide Sodium],107 ± 1.4,101.9 ± 0.84
CC(CN(C)C)C(C)(O)Cc1ccc(Cl)cc1 (stereo not drawn) [Clobutinol hydrochloride],105 ± 3.5,104 ± 2.5
CN(C)CCOC(=O)COc1ccc(Cl)cc1 [Meclofenoxate hydrochloride],95.1 ± 2.1,92.1 ± 3.6
CCC(=O)OCC(=O)[C@@]1(OC(=O)CC)[C@@H](C)C[C@H]2[C@@H]3CCC4=CC(=O)C=C[C@]4(C)[C@@]3(Cl)[C@@H](O)C[C@@]21C [Beclomethasone dipropionate],103 ± 7.8,98.7 ± 3
C[C@@H](O)[C@H]1C(=O)N2C(C(=O)O)=C(SCCNC=N)C[C@H]12 [Imipenem],103 ± 2.2,104 ± 2.2
